Data: the supplement of paper PMC8728848
The sample as a whole holds a higher share of the strongest signals than the screen did.

Legend:
Assay in all cases: glycan array binding signal (z-score within array); higher = stronger binding
Details in all cases: glycan notation: IUPAC condensed, linker removed
[1] = target: GlcNAc(a1-4)Gal(b1-3)GlcNAc
Outline: (§1)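 Glycan array data came from 3228 arrays in the Consortium for Functional Glycomics database, and only arrays with an available protein sequence were kept. Glycan names were put into IUPAC-condensed notation, and columns mapping to the same glycan were averaged. The binding signal is a within-array Z-score, averaged across arrays of one protein sequence run at different concentrations or buffers and across linkers. A negative Z-score can be read as non-binding.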

[2] = target: GlcNAc(b1-2)[GlcNAc(b1-4)]Man(a1-3)[GlcNAc(b1-2)Man(a1-6)]Man(b1-4)GlcNAc(b1-4)GlcNAc
Outline: as §1

[3] = target: GlcNAc(b1-3)Gal(b1-3)GalNAc
Outline: as §1

[4] = target: GlcNAc(b1-3)Gal(b1-4)GlcNAc(b1-3)Gal(b1-4)GlcNAc(b1-2)Man(a1-3)[GlcNAc(b1-3)Gal(b1-4)GlcNAc(b1-3)Gal(b1-4)GlcNAc(b1-2)Man(a1-6)]Man(b1-4)GlcNAc(b1-4)[Fuc(a1-6)]GlcNAc
Outline: as §1

[5] = target: GlcNAc(b1-3)Gal(b1-4)GlcNAc(b1-6)[Gal(b1-3)]GalNAc
Outline: as §1

[6] = target: GlcNAc(b1-3)Gal(b1-4)GlcNAc(b1-6)[GlcNAc(b1-3)]Gal(b1-4)GlcNAc
Outline: as §1

[7] = target: GlcNAc(b1-4)Gal(b1-4)GlcNAc
Outline: as §1

[8] = target: GlcNAc(b1-4)GlcNAc(b1-4)GlcNAc(b1-4)GlcNAc(b1-4)GlcNAc
Outline: as §1

GlcNAc(b1-6)GalNAc = target: GlcNAc(b1-6)GalNAc
Outline: as §1

Kdn(a2-3)Gal(b1-4)GlcNAc = target: Kdn(a2-3)Gal(b1-4)GlcNAc
Outline: as §1

[9] = target: Man(a1-2)Man(a1-2)Man(a1-3)Man
Outline: as §1

[10] = target: Man(a1-2)Man(a1-3)[Man(a1-2)Man(a1-6)]Man(a1-6)[Man(a1-2)Man(a1-2)Man(a1-3)]Man(b1-4)GlcNAc(b1-4)GlcNAc
Outline: as §1

[11] = target: Man(a1-2)Man(a1-6)[Man(a1-3)]Man(a1-6)[Man(a1-2)Man(a1-2)Man(a1-3)]Man(b1-4)GlcNAc(b1-4)GlcNAc
Outline: as §1

[12] = target: Neu5Ac(a2-3)Gal(b1-3)GalNAc(b1-3)Gal(a1-4)Gal(b1-4)Glc
Outline: as §1

[13] = target: Neu5Ac(a2-3)Gal(b1-3)GlcNAc(b1-6)GalNAc
Outline: as §1

[14] = target: Neu5Ac(a2-3)Gal(b1-3)GlcNAc6S
Outline: as §1

[15] = target: Neu5Ac(a2-3)Gal(b1-4)GlcNAc(b1-3)Gal
Outline: as §1

[16] = target: Neu5Ac(a2-3)Gal(b1-4)[Fuc(a1-3)]GlcNAc(b1-2)Man
Outline: as §1

[17] = target: Neu5Ac(a2-3)Gal(b1-4)[Fuc(a1-3)]GlcNAc(b1-6)[Neu5Ac(a2-3)Gal(b1-3)]GalNAc
Outline: as §1

Neu5Ac(a2-3)GalNAc = target: Neu5Ac(a2-3)GalNAc
Outline: as §1

Neu5Ac(a2-6)Gal = target: Neu5Ac(a2-6)Gal
Outline: as §1

[18] = target: Neu5Ac(a2-6)Gal(b1-4)GlcNAc(b1-2)[Neu5Ac(a2-6)Gal(b1-4)GlcNAc(b1-6)]Man(a1-6)[Neu5Ac(a2-6)Gal(b1-4)GlcNAc(b1-2)Man(a1-3)][GlcNAc(b1-4)]Man(b1-4)GlcNAc(b1-4)GlcNAc
Outline: as §1

[19] = target: Neu5Ac(a2-6)Gal(b1-4)GlcNAc(b1-3)Gal(b1-4)GlcNAc(b1-2)Man(a1-3)[Neu5Ac(a2-6)Gal(b1-4)GlcNAc(b1-3)Gal(b1-4)GlcNAc(b1-2)Man(a1-6)]GalNAc
Outline: as §1

[20] = target: Neu5Ac(a2-8)Neu5Ac(a2-3)Gal(b1-3)GalNAc(b1-4)[Neu5Ac(a2-3)]Gal(b1-4)Glc
Outline: as §1

[21] = target: Neu5Ac(a2-8)Neu5Ac(a2-3)Gal(b1-3)GalNAc(b1-4)[Neu5Ac(a2-8)Neu5Ac(a2-3)]Gal(b1-4)Glc
Outline: as §1

[22] = target: Neu5Gc(a2-6)Gal(b1-4)GlcNAc
Outline: as §1

[23] = target: Neu5Gc(a2-8)Neu5Gc(a2-3)Gal(b1-4)GlcNAc
Outline: as §1

[24] = target: Neu5Gc(a2-8)Neu5Gc(a2-3)Gal(b1-4)GlcNAc(b1-3)Gal(b1-4)GlcNAc
Outline: as §1

[25] = target: Neu5Gc(a2-8)Neu5Gc(a2-6)Gal(b1-4)GlcNAc
Outline: as §1

B1: CBP21 (Serratia marcescens), O83009 (protein)
chain: MNKTSRTLLSLGLLSAAMFGVSQQANAHGYVESPASRAYQCKLQLNTQCGSVQYEPQSVEGLKGFPQAGPADGHIASADKSTFFELDQQTPTRWNKLNLKTGPNSFTWKLTARHSTTSWRYFITKPNWDASQPLTRASFDLTPFCQFNDGGAIPAAQVTHQCNIPADRSGSHVILAVWDIADTANAFYQAIDVNLSK
[1]
  glycan array binding signal (z-score): 0.503
[2]
  glycan array binding signal (z-score): -0.435
[3]
  glycan array binding signal (z-score): 0.04
[4]
  glycan array binding signal (z-score): 3.08
[5]
  glycan array binding signal (z-score): -0.256
[6]
  glycan array binding signal (z-score): -1.31
[7]
  glycan array binding signal (z-score): 0.145
[8]
  glycan array binding signal (z-score): 0.729
GlcNAc(b1-6)GalNAc
  glycan array binding signal (z-score): -0.697
Kdn(a2-3)Gal(b1-4)GlcNAc
  glycan array binding signal (z-score): -0.42
[9]
  glycan array binding signal (z-score): -0.437
[10]
  glycan array binding signal (z-score): 2.53
[11]
  glycan array binding signal (z-score): 0.074
[12]
  glycan array binding signal (z-score): 1.24
[13]
  glycan array binding signal (z-score): 0.458
[14]
  glycan array binding signal (z-score): -0.561
[15]
  glycan array binding signal (z-score): -0.019
[16]
  glycan array binding signal (z-score): -1.42
[17]
  glycan array binding signal (z-score): -0.314
Neu5Ac(a2-3)GalNAc
  glycan array binding signal (z-score): -0.582
Neu5Ac(a2-6)Gal
  glycan array binding signal (z-score): 0.109
[18]
  glycan array binding signal (z-score): 0.063
[19]
  glycan array binding signal (z-score): 2.96
[20]
  glycan array binding signal (z-score): 4
[21]
  glycan array binding signal (z-score): 0.155
[22]
  glycan array binding signal (z-score): 0.755
[23]
  glycan array binding signal (z-score): -0.788
[24]
  glycan array binding signal (z-score): 0.62
[25]
  glycan array binding signal (z-score): 0.37
